Source: PubChem BioAssay
Rab9 promoter act = qHTS Assay for Rab9 Promoter Activators; Huh7 Rab9 promoter-luciferase reporter, luminescence, 24 h; Potency, µM (series often up to 9.22 µM), inactives show at the highest dose activation, negative = inhibition, most hits filed as activators; AID 485297, 2010; 320,000 tested, 2.8% active; note: % of control where 0% means no effect; nearly all actives have a fitted effect of over 60% in size
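Luminescence read-out: Huh7 cells stably expressing Rab9-luciferase, treated 24 h with compound at 37 °C, then lysed with luciferase reagent for 10 min at ambient before reading.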
SMN2 splice enh = qHTS Assay for Enhancers of SMN2 Splice Variant Expression; 210,000 tested, 2.8% active; Potency, µM (highest dose often 46.1 µM), for the others: at the top dose activity change, positive = activation, hits mostly activators; HEK293 SMN2-luciferase splicing reporter, luminescence, 30-36 h; AID 1458, 2008; note: % of control where 0% means no effect; nearly all actives have a fitted effect of over 55% in size
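HEK293 cells carry an SMN2 […]–luciferase reporter in which exon 7 inclusion puts luciferase in frame. Cells were plated 10-12 h before compound addition, then incubated 30-36 h at 37C. ONE-Glo luminescence was read; sodium butyrate at 4.5 mM final served as control.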
KinaseGlo FLuc = Counterscreen for Luciferase (Kinase-Glo TM) Inhibition; 200,000 tested, 0.28% active; Luciferin 4-monooxygenase (Photuris pensylvanica), Q27757; Kinase-Glo luciferase, ATP luminescence, 8 min; Potency, µM (series often up to 38.3 µM), inactives show at the top dose activity change, negative = inhibition, usual class: inhibitors; note: % is set by controls: 0 for no effect and ±100 for the full control effect; nearly all actives have a fitted effect of over 60% in size
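Compound is pinned into ATP-containing buffer (10 uM ATP, imidazole pH 7.2, 7 mM MgCl2). Kinase-Glo luciferase reagent is then added. Light output is recorded following an 8-min room-temperature incubation.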
NPC1 promoter act = qHTS Assay for NPC1 Promoter Activators; Huh7 NPC1 promoter luciferase reporter, 24 h; Potency, µM (top dose mostly 9.22 µM), without a hit: at the highest dose activation, most hits filed as activators; 320,000 tested, 2.4% active; note: % of control where 0% means no effect; nearly all actives have a fitted effect of over 60% in size
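Huh7 cells stably carrying NPC1 promoter–luciferase, plated in Opti-MEM with 10% FBS for 2 h, were exposed to compound in DMSO for 24 h at 37 °C; luciferase reagent was added for 10 min and luminescence read.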
FLuc counter = qHTS profiling assay for firefly luciferase inhibitor/activator using purifed enzyme and Km concentrations of substrates (counterscreen for miR-21 project); purified FLuc, Km substrates, luminescence inhibition; Potency, µM (top dose mostly 57.5 µM), for inactives: top-dose activity change, negative = inhibition, hits mostly inhibitors; 360,000 tested, 6.9% active; Luciferin 4-monooxygenase (Photinus pyralis), P08659;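 note: plate controls were vehicle for no effect and reference inhibitor for full effect; nearly all actives have a fitted effect of over 55% in size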
Target sequence (P08659 whole entry, looked up): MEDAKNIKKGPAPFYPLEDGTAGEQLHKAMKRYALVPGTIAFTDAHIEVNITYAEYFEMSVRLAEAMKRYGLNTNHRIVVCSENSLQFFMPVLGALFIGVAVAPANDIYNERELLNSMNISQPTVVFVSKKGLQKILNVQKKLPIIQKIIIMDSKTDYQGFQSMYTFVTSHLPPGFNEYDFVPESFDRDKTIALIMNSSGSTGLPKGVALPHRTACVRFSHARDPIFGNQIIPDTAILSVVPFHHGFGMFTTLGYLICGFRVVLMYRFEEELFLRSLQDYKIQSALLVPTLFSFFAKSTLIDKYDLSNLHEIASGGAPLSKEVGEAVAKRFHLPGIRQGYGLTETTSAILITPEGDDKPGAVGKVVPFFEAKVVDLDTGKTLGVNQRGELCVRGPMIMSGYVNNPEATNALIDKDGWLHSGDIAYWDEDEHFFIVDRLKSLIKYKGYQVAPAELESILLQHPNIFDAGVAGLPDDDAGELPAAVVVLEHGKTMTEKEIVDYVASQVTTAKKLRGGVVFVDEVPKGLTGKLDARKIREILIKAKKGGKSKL
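Purified P. pyralis luciferase, 10 nM final, with Km-level 10 uM D-luciferin and 10 uM ATP in 50 mM Tris acetate pH 7.5, 10 mM Mg acetate, 0.01% Tween-20, 0.05% BSA; 6-point qHTS titration about 60 µM downward; luminescence read.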
* marks the source's active call; other numbers are inactive results; ? = inconclusive; / = not tested or not shown; [ ] = another dose, or the depositor's remark. Only some compounds are listed: those with a hit (about 7.3% of all), similar ones and a draw of the others. Calls come from the whole dose curve; as a rule, active = well fitted curve in the direction sought with a large enough effect; inconclusive = small, poorly fitted or top-dose-only effect, or another doubt; inactive = no such curve, though single readings can be large; an effect the other way counts as inactive or inconclusive. Potency is the fitted concentration of half-maximal effect.

SMILES	Rab9 promoter act	SMN2 splice enh	KinaseGlo FLuc	NPC1 promoter act	FLuc counter
CCOc1ccc(CCNC(c2nnc(-c3ccccc3)o2)c2ccccc2Cl)cc1OCC (stereo unspecified)	/	53%	/	/	6%
O=C(COc1ccc2c(c1)CCC2)NCc1cccc(Cl)c1	-4%	/	/	-3%	-9%
CC(C)(C)c1ccc(C(=O)NNC(=O)c2ccc(Cl)cc2)cc1	-4%	7%	0%	-3%	4%
CC(C)OCCCN1C=C2C(=O)C(C)(OC(=O)C3CCCC3)C(=O)C=C2C=C1c1ccsc1 (stereo unspecified)	/	1%[9.22 µM]	-5%[7.66 µM]	/	/
Cc1ccc(NC(=O)c2ccn(C)n2)c(Br)c1	3.2µM*	2µM*	?	?	6µM*
Fc1ccc(Cn2c(-c3cccc(Br)c3)nc3ccccc32)cc1	/	/	/	/	-19%
CCCCCCc1nc2ccccc2c(=O)n1N	13%	-12%	-1%	-1%	-1%
Cc1cccc(/C=C\c2ccccc2)n1	/	/	11µM*	/	/
O=S(=O)(Nc1cccc(-c2ccc(N3CCCCCC3)nn2)c1)c1ccccc1Cl	29%	/	/	19%	8.5µM*
O=C(/C=C/c1cccc(Cl)c1)Nc1ncccn1	?	?	3%	?	?
O=C(Nc1cccc(-c2csc(-c3ccccc3)n2)c1)c1cccs1	-1%	-23%	17%	4%	11µM*
Cc1nc(N2CCOCC2)c2c(C(=O)Nc3cccc(C(F)(F)F)c3)c(C)oc2n1	/	/	/	/	-2%
C(=N\n1cnc2ccccc21)/c1cccnc1	16%	-41%	-3%	10%	?
Cc1ccc(-c2nnc(-c3cccnc3)o2)cc1	?	/	/	2.8µM*	12µM*
N#C/C(=C\c1ccc(-c2nc3ccccc3s2)o1)C(N)=O	?	/	/	3.2µM*	2.7µM*
CC(C)COc1ccc(C(=O)NCC2(N3CCN(C)CC3)CCCCC2)cc1	/	/	/	/	-2%
COc1ccc(C(=O)NCCn2ccc3ccccc32)cc1	1.4µM*	13µM*	-5%	?	11µM*
COc1ccc(NC(=O)/C=C/c2ccc(OC(F)F)cc2)cn1	-4%	/	/	-45%	12µM*
CCCCN1C(=O)/C(=C/C=C2\SCCN2C)SC1=S	3.2µM*	16µM*	-2%	?	13µM*
O=C(Cc1ccccc1)Nc1ccc(-c2nnc(-c3ccco3)o2)cc1	8%	1%	1%	0%	3%
Cc1ccccc1NC(=O)c1ccc2c(c1)N(C)CCS2	?	/	/	?	11µM*
N/C(=N\OC(=O)Cc1cccs1)c1ccc(Cl)cc1	24%	/	/	20%	13µM*
CSc1ccc(CCNC(=O)C(C)n2nc(C)c3sc4ccccc4c3c2=O)cc1 (stereo unspecified)	/	/	/	/	13µM*
CC(C)c1ccc(-c2cc(C(=O)N3CCOCC3)c3cc(Br)ccc3n2)cc1	21%	/	/	3%	9.5µM*
COCCN(C(=O)c1ccco1)c1nc(-c2ccccc2)cs1	24%	/	/	22%	-19%
SMILES	Rab9 promoter act	SMN2 splice enh	KinaseGlo FLuc	NPC1 promoter act	FLuc counter
COc1ccc(CCNC(=O)c2cc(Nc3cc(C)cc(C)c3)nc3ccccc23)cc1OC	/	1%	/	/	6µM*
Nc1ccc2c(c1)C/C(=C/c1ccco1)C2=O	2µM*	?	-15%	2.8µM*	0.6µM*
O=C(c1cc(-c2cccc(O)c2)on1)N1CCOCC1	?	?	-13%	?	6.7µM*
CCOC(=O)c1c(NC(=O)c2ccc(S(=O)(=O)N(CC(C)C)CC(C)C)cc2)sc2c1CCN(CC)C2	/	/	/	/	4%
COc1ccccc1C(=O)NCC(=O)OCc1csc(-c2ccccc2)n1	11%	?	-1%	1%	-14%
Cc1ccc(NC(=O)c2nc(S(=O)(=O)Cc3ccccc3C)ncc2Cl)cc1C	-16%	/	/	-24%	11µM*
COc1ccc(C2=CC(c3ccc(C)cc3)n3nnnc3N2)cc1 (stereo unspecified)	2%	2%	-6%	8%	-11%
CCN(CC)CCCNc1oc(/C=C/c2ccc(OC)c(OC)c2)nc1C#N	/	3%	/	/	-3%
COc1ccc(/C=C(\NC(=O)c2ccccc2)C(=O)NC2CCCCC2)cc1	/	-1%	/	/	-4%
NC(=O)c1sc2nc(-c3cccs3)ccc2c1N	?	/	/	?	9.5µM*
Cc1ccc2oc(=O)c3cnn(CC(=O)N(C)c4ccc(F)cc4)c3c2c1	/	-16%	/	/	-6%
COc1cc(-c2nc(Cn3nnc(C(=O)Nc4cc(C)cc(C)c4)c3C)c(C)o2)cc(OC)c1OC	/	-5%	/	/	-11%
Cc1ccc2cc(NC(=O)c3ccc(C(C)(C)C)cc3)ccc2n1	2%	/	/	-2%	9.5µM*
O=C(COC(=O)c1ccccc1)NCCC1=CCCCC1	1%	-5%	1%	-1%	15µM*
Nc1ccc2nc(SCC(=O)N3CCOCC3)sc2c1	23%	/	2%	13%	-14%
Cc1cc(-c2ccc(Cl)cc2)n2nc(N)nc2n1	2%	/	4%	-3%	3%[2.3 µM]
Cc1nn(Cc2ccccc2)c(Cl)c1C(=O)NCc1ccc(C)n1C	-4%	-9%	5%	2%	4%
C/C(=N\O)c1ccc2c3c([nH]c2c1)CCCC3	?	?	-1%	?	11µM*
CC(=O)c1cccc(NC(=O)c2ccc(CN3CCc4ccccc4C3)cc2)c1	-17%	/	/	-2%	?
CN(C)C(CNC(=O)c1ccc(C2SCCS2)cc1)c1ccccc1 (stereo unspecified)	12%	/	/	22%	17µM*
O=C(NC(=S)Nc1ccc(Br)cc1)C1CCCCC1	?	/	/	26%	3%
Cc1ccc(CCNC(=O)c2ccc(CSc3nc4ccncc4n3Cc3ccc(F)cc3)cc2)cc1	/	-2%	/	/	0%
O=C(OCC1CC(c2ccccn2)=NO1)c1ccc(Br)cc1 (stereo unspecified)	9%	-5%	-9%	12%	17µM*
CSCCC(NS(=O)(=O)c1ccc2c(c1)oc(=O)n2C)C(=O)NCCc1ccc(C)cc1 (stereo unspecified)	/	/	/	/	-2%
COc1ccc(Br)cc1CNC(=O)c1ccc(-n2c(C)cc3c2CCC(C)C3)cc1 (stereo unspecified)	/	/	/	/	6%
CCOc1ccc(NC(=O)c2cccc(NC3=NC4CS(=O)(=O)CC4S3)c2)cc1 (stereo unspecified)	2%	/	/	1%	?
CCOC(=O)c1c(NC(=O)CSc2cn(CCNC(=O)c3ccc(OC)cc3)c3ccccc23)sc2c1CCCC2	/	3%	/	/	-11%
C(=N\Nc1ncnc2sc3c(c12)CCC3)/c1cccs1	-1%	-47%	6%	-7%	-20%
Cc1ccc(C)c(N(CC(=O)Nc2ccc(-c3nc4ccc(C)cc4s3)cc2)S(C)(=O)=O)c1	-2%	26%	-3%	9%	-17%
Cc1ccc(-n2ncc3c(NCc4cccnc4)ncnc32)cc1C	?	/	/	2.2µM*	4.8µM*
